Measured values published in PubChem BioAssay AID743381 (National Center for Advancing Translational Sciences (NCATS), 2014).
Results filed as inconclusive are left out. Values without a mark were called inactive. The source made the active and inactive calls. The call rests on the fitted dose curve; in most records, active means well fitted inhibition curve with a large enough effect; inconclusive means small, poorly fitted or top-dose-only effect; inactive means flat fitted curve, though single readings scatter.

molecular target: Phosphatidylinositol 5-phosphate 4-kinase type-2 alpha (Homo sapiens) (UniProt P48426); assay: qHTS for Inhibitors of PI5P4K: PI5P4K-alpha Confirmatory Assay for Probe SAR; settings: Purified PI5P4Kalpha, ADP-Glo luminescence, 60 min; series mostly up to 76.9 µM; activity change, negative = inhibition: at the top concentration
Sequence (P48426 whole entry, looked up, canonical isoform): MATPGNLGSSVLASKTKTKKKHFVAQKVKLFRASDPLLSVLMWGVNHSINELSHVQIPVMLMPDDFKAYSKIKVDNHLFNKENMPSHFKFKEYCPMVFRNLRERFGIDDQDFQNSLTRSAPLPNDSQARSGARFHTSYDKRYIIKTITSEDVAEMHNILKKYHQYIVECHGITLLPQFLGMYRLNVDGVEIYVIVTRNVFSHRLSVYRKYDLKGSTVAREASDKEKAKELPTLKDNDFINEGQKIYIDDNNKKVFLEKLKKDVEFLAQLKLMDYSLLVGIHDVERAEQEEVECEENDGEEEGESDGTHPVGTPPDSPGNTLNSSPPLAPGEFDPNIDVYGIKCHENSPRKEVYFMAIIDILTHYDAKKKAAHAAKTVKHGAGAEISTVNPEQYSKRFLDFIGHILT
Text: In addition to finding PI5P, we discovered the type II phosphatidylinositol 5-phosphate 4-kinase (PI5P4K) family (alpha, beta, gamma isoforms) that catalyze the conversion of PI5P to PI(4,5)P2. Alternatively, PI(4,5)P2 can also be synthesized through phosphatidylinositol-4-phosphate (PI4P) by the type I phosphatidylinositol 4-phosphate 5-kinases (PI4P5K). These PI5P4K enzymes therefore represent one way by which cells can regulate endogenous PI5P levels and play important roles in insulin signaling and in stress responses. […] A qHTS PI5P4Kalpha ADP-Glo assay was developed to identify specific modulators of human PI5P4K, phosphatidylinositol-5-phosphate 4-kinase (Type II PIPK). This assay was screened against the MLSMR containing ~400,000 small molecules (PubChem AID 652105). The same assay was used to validate subsequent Medicinal Chemistry efforts on the active compounds and its analogs. Inhibition of the enzyme activity (signal decrease) is the desired outcome for this assay. Davis et al., PLoS One. 2013; 8(1):e54127. NIH Chemical Genomics Center [NCGC] NIH Molecular Libraries Probe Centers Network [MLPCN] MLPCN Grant: MH096575 Assay Submitter (PI): Atsuo Sasaki, Beth Israel Deaconess Medical Center
Two microliter of PI5P4Kalpha/substrate buffer (columns 1-2, 5-48) was dispensed into Greiner white solid bottom 1536-well assay plates; column 3 received only PI5P4Kalpha buffer as no substrate control; column 4 receives only substrate buffer as no PI5P4Kalpha controls. Final assay buffer consists of 0.038 M HEPES pH 7.4, 0.28 mM EGTA, 0.1 % CHAPS, and 5% DMSO (final concentration). Compounds were then transferred via Kalypsys pin tool equipped with 1536-pin array. Following addition of compound, 1 uL of ATP (5 uM final concentration) was added to initiate the reaction. ATP was diluted in an assay buffer consisting of 0.02 M HEPES pH 7.4, 60 mM MgCl2, 15 uM ATP, and 0.1% CHAPS. The plates were then incubated at room temperature for 60 minutes. ADP-Glo reagent 1 was added and plates incubated for 45 minutes. ADP-Glo reagent 2 was added and the plates were incubated for 30 minutes. The plates were transferred to a ViewLux high-throughput CCD imager (PerkinElmer) wherein single end-point measurements of luminescence were acquired using a clear filter.

SMILES	Potency	activity change, negative = inhibition [%]
O=C1Nc2cccc(Cl)c2/C1=C\c1cc(Cl)c(O)c(Cl)c1	3.07 µM (active)	
O=C1Nc2ccccc2C12CC2c1cc(Cl)c(O)c(Cl)c1 (centres undefined)	10.9 µM (active)	
O=C1Nc2ccccc2/C1=C\c1ccc(O)cc1	24.4 µM (active)	
O=C1Nc2ccccc2/C1=C\c1cc(F)c(O)c(F)c1	0.487 µM (active)	
COc1ccc(/C=C2/C(=O)Nc3ccccc32)cc1O	0.772 µM (active)	
O=C1Nc2ccccc2/C1=C/c1cc(Cl)c(O)c(Cl)c1	0.867 µM (active)	
Cc1cccc2c1NC(=O)/C2=C/c1cc(Cl)c(O)c(Cl)c1	0.547 µM (active)	
COc1cc(/C=C2/C(=O)Nc3ccccc32)cc(OC)c1O	30.7 µM (active)	
O=C1Nc2ccccc2/C1=C\c1ccc([N+](=O)[O-])cc1	2.74 µM (active)	
O=C1Nc2ccccc2/C1=C\c1cc(Br)c(O)c(Br)c1	1.22 µM (active)	
O=C1Nc2ccccc2/C1=C/c1cccc(C(=O)O)c1	10.9 µM (active)	
O=C1Nc2ccccc2/C1=C\c1ccc(O)c(F)c1	2.18 µM (active)	
COc1cc(/C=C2\C(=O)Nc3ccccc32)ccc1O	19.4 µM (active)	
O=C1Nc2ccccc2/C1=C/c1ccc[nH]1		11
